Source: PubChem BioAssay AID1159580 (chemical genetic matrix, 2015)
Where “and” joins values, the source holds several entries; their conditions need not be identical. Equal entries are not always repeated. About 2,000 (36%) of roughly 5,500 compounds were called active. Another 18% or so got no clear call; they are omitted. Rule as the data show it: active = normalized growth mostly below about 0.91 (no sharp cut-off); inconclusive = no clear call, values can overlap the other calls; inactive = mostly above about 0.92. The list shows a part of the results.

Test: chemical genetic growth profiling, strain panel (AID 1159580);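 also: tested at 20 µM; growth read once vehicle control cultures reached saturation at 30 °C; 1 = growth at the plate median or of vehicle wells; lower values mean less growth of the strain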
Conditions: S. cerevisiae deletion strains, growth OD

Measured: normalized growth

NCCCN
inactive: locus YAL021C, strain ccr4, stronger effect = lower value 1.02 | locus YAL026C, strain drs2, stronger effect = lower value 0.984 | locus YAL030W, strain snc1, stronger effect = lower value 0.989 | locus YBL061C, strain skt5, stronger effect = lower value 0.989 | locus YBR009C, strain hhf1, stronger effect = lower value 0.988 | locus YBR021W, strain FUR4, stronger effect = lower value 0.996 | locus YBR023C, strain chs3, stronger effect = lower value 0.982 | locus YBR171W, strain sec66, stronger effect = lower value 0.957 | locus YBR229C, strain ROT2, stronger effect = lower value 0.99 | locus YBR231C, strain swc5, stronger effect = lower value 0.984 | locus YBR279W, strain paf1, stronger effect = lower value 1 | locus YCL011C, strain gbp2, stronger effect = lower value 0.973 | locus YCL016C, strain dcc1, stronger effect = lower value 1 | locus YCL029C, strain bik1, stronger effect = lower value 0.984 | locus YCL061C, strain MRC1, stronger effect = lower value 1.01 | locus YCL069W, strain vba3, stronger effect = lower value 0.973 | locus YCR088W, strain abp1, stronger effect = lower value 0.982 | locus YDL005C, strain med2, stronger effect = lower value 0.977 | locus YDL035C, strain GPR1, stronger effect = lower value 1.03 | locus YDL040C, strain nat1, stronger effect = lower value 0.986 | locus YDL074C, strain BRE1, stronger effect = lower value 1.01 | locus YDL101C, strain DUN1, stronger effect = lower value 0.994 | locus YDL185W, strain tfp1, stronger effect = lower value 0.983 | locus YDL192W, strain arf1, stronger effect = lower value 0.998 | locus YDR001C, strain nth1, stronger effect = lower value 0.99 | locus YDR069C, strain doa4, stronger effect = lower value 0.987 | locus YDR101C, strain arx1, stronger effect = lower value 0.976 | locus YDR137W, strain rgp1, stronger effect = lower value 1.02 | locus YDR159W, strain sac3, stronger effect = lower value 0.961 | locus YDR162C, strain NBP2, stronger effect = lower value 1.01 | locus YDR195W, strain ref2 0.981 | locus YDR297W, strain sur2, stronger effect = lower value 0.996 | locus YDR318W, strain mcm21, stronger effect = lower value 1.01 | locus YDR334W, strain swr1, stronger effect = lower value 0.962 | locus YDR335W, strain msn5, stronger effect = lower value 0.987 | locus YDR388W, stronger effect = lower value 0.993 | locus YDR392W, strain spt3, stronger effect = lower value 0.964 | locus YDR502C, strain sam2, stronger effect = lower value 0.997 | locus YEL003W, strain gim4, stronger effect = lower value 0.976 | locus YEL037C, strain rad23, stronger effect = lower value 0.98 | locus YEL061C, strain CIN8 (second series), stronger effect = lower value 0.965 | locus YEL061C, strain CIN8, stronger effect = lower value 0.997 | locus YER015W, strain faa2, stronger effect = lower value 0.992 | locus YER016W, strain bim1, stronger effect = lower value 0.989 | locus YER110C, stronger effect = lower value 0.979 | locus YER111C, strain swi4, stronger effect = lower value 0.964 | locus YER155C, strain BEM2 (second series), stronger effect = lower value 0.966 | locus YER155C, strain BEM2, stronger effect = lower value 0.982 | locus YER167W, strain BCK2, stronger effect = lower value 0.989 | locus YFR010W, strain ubp6, stronger effect = lower value 0.958 | locus YGL078C, strain dbp3, stronger effect = lower value 0.999 | locus YGL086W, strain mad1, stronger effect = lower value 0.983 | locus YGL167C, strain pmr1, stronger effect = lower value 0.983 | locus YGL173C, strain kem1, stronger effect = lower value 0.972 | locus YGL227W, strain vid30, stronger effect = lower value 0.986 | locus YGL240W, strain doc1, stronger effect = lower value 0.979 | locus YGL248W, strain PDE1, stronger effect = lower value 1.01 | locus YGL253W, strain hxk2, stronger effect = lower value 0.968 | locus YGR078C, strain PAC10, stronger effect = lower value 1 | locus YGR135W, strain pre9, stronger effect = lower value 1.01 | locus YGR252W, strain gcn5, stronger effect = lower value 1.08 | locus YHR013C, strain ard1, stronger effect = lower value 0.972 | locus YHR027C, strain rpn1, stronger effect = lower value 1.01 | locus YHR030C, strain SLT2, stronger effect = lower value 0.997 and 0.973 | locus YHR079C, strain IRE1 (second series), stronger effect = lower value 0.994 | locus YHR079C, strain IRE1, stronger effect = lower value 0.976 | locus YHR094C, strain hxt1, stronger effect = lower value 0.979 | locus YHR129C, strain ARP1, stronger effect = lower value 1 | locus YHR142W, strain chs7, stronger effect = lower value 0.976 | locus YHR200W, strain rpn10, stronger effect = lower value 0.993 | locus YIL066C, strain RNR3, stronger effect = lower value 0.995 | locus YIL073C, strain SPO22, stronger effect = lower value 1.06 | locus YIL125W, strain kgd1, stronger effect = lower value 0.991 | locus YIR030C, strain dcg1, stronger effect = lower value 0.992 | locus YJL092W, strain hpr5, stronger effect = lower value 0.969 | locus YJL095W, strain BCK1 (second series), stronger effect = lower value 0.984 | locus YJL095W, strain BCK1, stronger effect = lower value 1.05 and 1.04 | locus YJL115W, strain asf1, stronger effect = lower value 0.956 | locus YJL129C, strain trk1, stronger effect = lower value 0.995 | locus YJL134W, strain LCB3, stronger effect = lower value 1 | locus YJL154C, strain vps35, stronger effect = lower value 0.981 | locus YJL164C, strain tpk1, stronger effect = lower value 1.01 | locus YJL166W, strain qcr8, stronger effect = lower value 0.989 | locus YJL168C, strain set2, stronger effect = lower value 0.983 | locus YJL187C, strain SWE1 (second series), stronger effect = lower value 1.01 | locus YJL187C, strain SWE1, stronger effect = lower value 1 | locus YJR043C, strain POL32, stronger effect = lower value 1.03
